Assay results as given in the OligoGym collection.

Target: TC2N
Test: pooled miR-30 sensor sort-seq; sequence = guide strand
Settings: shRNA
Further: reference of the scale not given here.

| Sequence | sensor-assay potency score (higher = more potent) |
| --- | --- |
| TTAAATCACAAACCGATCCATA | -0.989 |
| TGAACTGGAAAGTTCTACCTTT | 0.507 |
| TTATAAATCAACTCTCCCGAGC | -0.579 |
| TTACTGTCTTCACTTATCCAAA | -1.52 |
| TTAATAGCAAATACAAACGTTT | -0.542 |
| TAAAACTGTGATCCAGATCTGT | -0.0159 |
| TTTAATAGCAAATACAAACGTT | -0.37 |
| TTGAAGAAGAACTACTGGGTAC | -0.298 |
| TTTCTTCTTACAGAGCTTCGAC | -0.277 |
| TTACTGTCTCTTTCCACTGGTT | -0.545 |
| TTACTGTCTGTGTCTCTTGTTG | -0.31 |

Target: TCEA3
Test: as above
Settings: shRNA

| Sequence | sensor-assay potency score (higher = more potent) |
| --- | --- |
| TCTTGTCACAGTTGACTCCATA | -0.75 |
| TTCTTCTTCTTGCATTTGCTGC | -0.856 |
| ATAGGTGCAGTTCTTCTTCTTG | -0.625 |
| ATTAACAGCAACTCCAATCCTG | 0.388 |
| TACTTCATGTCCGTGCTCTTGA | 0.446 |
| TCTGATGCCATCTTGTCACAGT | -0.177 |
| TTAACAGCAACTCCAATCCTGG | -0.797 |
| TTCTTCTTGCATTTGCTGCACT | -0.468 |
| TCGATTTCTGATGCCATCTTGT | -0.388 |
| TTGGTAGATATGATCTTCGATT | -0.766 |
| TTGAGGTTGCTTATGCGGCTGC | -0.208 |
| TTCCGGTACTTCATGTCCGTGC | 0.146 |

Target: TCEAL1
Test: as above
Settings: shRNA

| Sequence | sensor-assay potency score (higher = more potent) |
| --- | --- |
| TTTGTTTCTTACTCTTTTCATC | -1.09 |
| ATCAGTTTGTTTCTTACTCTTT | -0.801 |
| TTTTCATCTCTTCTAGCTCATC | -1.39 |
| TAAATTGCGGGCGAGAACGAGC | -1.13 |
| AAAGCTTCCTTCTTCAAGCTTA | 0.373 |
| TCATCTCTTCTAGCTCATCTGC | -1.12 |
| TTACTCTTTTCATCTCTTCTAG | -0.0336 |
| ATTATCATCAGTTTGTTTCTTA | 0.834 |
| TTCTAGCTCATCTGCTGCCTGT | -0.542 |
| TTATGTTTTCCTACTCCACAAG | -1.15 |
| TGTATCATCTCCTCATTGCTTA | 0.297 |
| TTCGGGAGAGTGCTCCACCGGA | -1.49 |

Target: TCEANC2
Test: as above
Settings: shRNA

| Sequence | sensor-assay potency score (higher = more potent) |
| --- | --- |
| TTTCTGAGCATTTTTCCTCAAC | -1.1 |
| TTCACAGTGTGACCTATCCTTG | -0.944 |
| TTTTCTTCTTTAATTCTTGTAA | -0.255 |
| TAGAAGGTCTATTTGAATGTTT | -0.0592 |
| TACAACCACAACTCTCTTCAGA | -0.694 |
